PAX8 reporter: PAX8 transcriptional activity inhibition | 1.2% of 360,000 active | inhibition, % at 12.6 µM | RMG-I TPO-luciferase reporter, SteadyGlo, 24 h;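 active = mean replicate inhibition at least 60% with every replicate also reaching 60%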;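 note: luciferase light reporting Pax8 driven TPO promoter activity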
HIF-2a block: blocks HIF-2a reporter activity; 786-0 RCC cells HIF-2a reporter, luciferase luminescence, overnight; inhibition, % at 18.8 µM; 0.72% of 360,000 active; AID 624352;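 active = inhibition of the luminescence signal of 40% or more relative to plate controls, in a single-dose primary screen at 18.75 µM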
Shn3 3UTR inh: reduces Shn3 3'UTR luciferase signal in osteoblasts | AID 588674 | 0.52% of 360,000 active | inhibition, % at 12.5 µM | Clone20 osteoblast Shn3 3'UTR firefly luciferase, 24 h;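 active = mean inhibition of at least 75% with every replicate also reaching 75%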
Peg3 promoter: inhibitors of Peg3 promoter. HeLa PEG-Prom luciferase reporter, luminescence, overnight. 1.7% of 360,000 active. inhibition, % at 20 µM;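 active = inhibition of at least 50% at 20 µM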
EBV LMP1 NFkB: Epstein-Barr LMP1 NF-kappaB reporter inhibition | LMP1-induced NF-kappaB luciferase reporter cells, luminescence | inhibition, % at 12.5 µM | 0.69% of 350,000 active | AID 504558; in the data active = inhibition above about 41%
MITF TRPM1 inh: MITF TRPM1 promoter inhibition in SK-MEL-5 cells | SK-MEL-5 TRPM1 promoter luciferase, 24 h | 0.83% of 330,000 active | AID 488899 | inhibition, % at 12.5 µM;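 active = mean inhibition across replicates of 60% or more, whatever share of single replicates reaches that level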
Numbers stand for hits; – = inactive; ? = inconclusive; · = no result shown. The list is not random: actives were taken first. Their share in the collection is about 2.8%.

SMILES	PAX8 reporter	HIF-2a block	Shn3 3UTR inh	Peg3 promoter	EBV LMP1 NFkB	MITF TRPM1 inh
COc1ccccc1C=NN=C(NN=Cc1ccccc1OC)NN=Cc1ccccc1OC	–	–	–	–	–	88
C[C@H](CO)N1C[C@H](C)[C@H](CN(C)C(=O)Nc2cccc3ccccc23)OCCCC[C@H](C)Oc2ccc(NC(=O)Cc3ccccc3)cc2C1=O	–	·	·	·	·	·
CCN1/C(=C/C(C)=C/c2sc3ccccc3[n+]2CC)Sc2ccccc21	102	95	88	104	–	103
NC(=O)CC(NC(=O)c1cccc(Br)c1)c1ccc(N2CCN(c3ccccn3)CC2)c([N+](=O)[O-])c1 (stereo not given)	–	81	–	–	–	–
C[C@H]1CCCCO[C@@H](CN(C)C(=O)NC2CCCCC2)[C@@H](C)CN([C@@H](C)CO)C(=O)c2cc(NC(=O)Nc3cccc4ccccc34)ccc2O1	–	·	·	·	·	·
COc1ccccc1-c1cc2nc(-c3ccccc3)cc(N3CCN(C(=O)c4ccco4)CC3)n2n1	85.7	–	–	73.5	–	·
Cc1c(CCC(=O)N2CCC(C(=O)O)CC2)c(=O)oc2cc3oc4c(c3cc12)CCCC4	·	58.1	–	–	–	–
Cc1ccc(N=CC2=C(O)CC(c3ccc(Cl)cc3)CC2=O)cc1 (stereo not given)	146	–	–	–	–	–
Cc1ccccc1Oc1ccc2c(c1)[C@@H]1C[C@H](N(C)C(=O)Nc3cc(Cl)cc(Cl)c3)[C@H]([C@H](C)O)C(=O)N1CC2	–	–	–	68	–	–
C[C@@H]1CN([C@@H](C)CO)C(=O)Cc2cc(NC(=O)c3ccncc3)ccc2O[C@H]1CN(C)C(=O)Nc1ccccc1	–	·	·	·	·	·
Cc1ccc(/C=C2/Sc3ccccc3N(CC(=O)NCC3CCCO3)C2=O)cc1 (stereo not given)	·	–	–	–	–	–
O=C(NCc1ccc2c(c1)OCO2)c1ccccc1Cl	–	–	–	–	–	–
O=C(O)CCNc1cc(N2CCN(C(=O)c3ccco3)CC2)c2noc3c2c1C(=O)c1ccccc1-3	–	–	–	–	–	–
COc1ccc2cc(-c3ccsc3)ncc2c1	–	–	–	–	–	62
CCC(=O)Nc1ccc2c(c1)C(=O)N(C)C[C@@H](OC)[C@@H](C)CN(C(=O)Cc1ccccn1)[C@@H](C)CO2	–	·	·	·	·	·
COC(=O)c1ccccc1S(=O)(=O)N(Cc1ccco1)Cc1cc2cc(OC)ccc2[nH]c1=O	·	–	–	–	–	–
C[C@H](CO)N1C[C@H](C)[C@H](CN(C)S(=O)(=O)c2ccc(-n3cccn3)cc2)OCc2cn(nn2)CCCC1=O	–	·	·	·	·	·
CO[C@H]1CN(C)C(=O)c2cccc(C#N)c2OC[C@H]2O[C@@H](CC[C@H]2OC)CCN(C)C(=O)[C@H]1C	–	·	·	·	·	·
COCCN1Cc2cccc(C(=O)N3CCN(c4cc(C)ccc4C)CC3)c2C1=O	–	–	–	–	78.1	–
COc1ccccc1CN1C[C@@H](C)[C@H](OC)CN(C)C(=O)c2ccc(NC(C)=O)cc2OC[C@@H]1C	–	·	·	·	·	·
CCCC(=O)Nc1ccc2c(c1)C(=O)N(C)C[C@H](OC)[C@H](C)CN(C(=O)CC1CC1)[C@@H](C)CO2	–	·	·	·	·	·
Cc1noc(C)c1NC(=O)Nc1ccc2c(c1)C(=O)N([C@H](C)CO)C[C@H](C)[C@@H](CN(C)Cc1ccncc1)OCCCC[C@H](C)O2	–	·	·	·	·	·
CCCc1c(C(=O)N/N=C(\C)c2ccccn2)nnn1-c1nonc1N	–	–	89	–	?	·
COc1ccc(OCCCn2cc(/C=C3/C(=N)N4C=C(C)SC4=NC3=O)c3ccccc32)cc1	–	–	–	51	–	–
CO[C@@H]1CN(C)C(=O)c2cc(NC(=O)C3CCCCC3)ccc2OC[C@@H](C)N(C)C[C@H]1C	–	·	·	·	·	·
SMILES	PAX8 reporter	HIF-2a block	Shn3 3UTR inh	Peg3 promoter	EBV LMP1 NFkB	MITF TRPM1 inh
Cc1cc(NC(=O)c2ccc(NC(=O)C3CC3)cc2)no1	–	–	–	–	–	–
Cc1cccc(S(=O)(=O)N[C@H]2CC[C@@H](CCNS(=O)(=O)c3ccccc3F)O[C@@H]2CO)c1	–	·	·	·	·	·
COc1ccc(Oc2cccc3c2S(=O)(=O)N(C2CC2)C[C@@H](COCc2ccccc2)O3)cc1	–	·	·	·	·	·
Cc1cc(C(=O)N/N=C/c2ccc(Cl)c([N+](=O)[O-])c2)c(C)n1-c1ccc(F)cc1	–	60.9	–	105.3	–	62.8
COc1ccc([Si](C)(C)[C@H]2[C@H](CCn3cc(CCO)nn3)O[C@@]3(C(=O)N(Cc4cccc(N5CCOC5=O)c4)c4ccccc43)[C@@H]2C)cc1	83.4	·	·	·	·	·
COc1ccc(NC(=O)Nc2ccc3c(c2)C(=O)N([C@H](C)CO)C[C@H](C)[C@@H](CN(C)C(=O)C2CCCCC2)OCCCC[C@H](C)O3)cc1	–	·	·	·	·	·
COc1ccc(-c2cc(C(F)(F)F)c(C#N)c(SCC(=O)O)n2)cc1	–	–	–	–	–	–
Cc1cc(-c2ccc(N3CCOCC3)cc2)nc2ccccc12	–	–	–	–	–	–
Oc1[nH]c2ccccc2c1N=Nc1c(F)c(F)c(Cl)c(F)c1F	–	–	–	–	69.1	·

Screens: PubChem, several laboratories
